Source: paper PMC4336329 (PLoS ONE, 2015)
In all, about 310,000 compounds went through this assay and about 14,000 (4.5%) showed an effect of 50% or more. The effect is printed as a negative number. The sample holds strong results, similar compounds and a random draw of the others, so the mix is not that of the screen.

biological target: human ether-à-go-go-related gene (hERG) potassium channel (human, UniProt Q12809); test: primary screen, population patch clamp on CHO cells stably expressing hERG; higher = less effect of the substance
Sequence (Q12809 whole entry, looked up): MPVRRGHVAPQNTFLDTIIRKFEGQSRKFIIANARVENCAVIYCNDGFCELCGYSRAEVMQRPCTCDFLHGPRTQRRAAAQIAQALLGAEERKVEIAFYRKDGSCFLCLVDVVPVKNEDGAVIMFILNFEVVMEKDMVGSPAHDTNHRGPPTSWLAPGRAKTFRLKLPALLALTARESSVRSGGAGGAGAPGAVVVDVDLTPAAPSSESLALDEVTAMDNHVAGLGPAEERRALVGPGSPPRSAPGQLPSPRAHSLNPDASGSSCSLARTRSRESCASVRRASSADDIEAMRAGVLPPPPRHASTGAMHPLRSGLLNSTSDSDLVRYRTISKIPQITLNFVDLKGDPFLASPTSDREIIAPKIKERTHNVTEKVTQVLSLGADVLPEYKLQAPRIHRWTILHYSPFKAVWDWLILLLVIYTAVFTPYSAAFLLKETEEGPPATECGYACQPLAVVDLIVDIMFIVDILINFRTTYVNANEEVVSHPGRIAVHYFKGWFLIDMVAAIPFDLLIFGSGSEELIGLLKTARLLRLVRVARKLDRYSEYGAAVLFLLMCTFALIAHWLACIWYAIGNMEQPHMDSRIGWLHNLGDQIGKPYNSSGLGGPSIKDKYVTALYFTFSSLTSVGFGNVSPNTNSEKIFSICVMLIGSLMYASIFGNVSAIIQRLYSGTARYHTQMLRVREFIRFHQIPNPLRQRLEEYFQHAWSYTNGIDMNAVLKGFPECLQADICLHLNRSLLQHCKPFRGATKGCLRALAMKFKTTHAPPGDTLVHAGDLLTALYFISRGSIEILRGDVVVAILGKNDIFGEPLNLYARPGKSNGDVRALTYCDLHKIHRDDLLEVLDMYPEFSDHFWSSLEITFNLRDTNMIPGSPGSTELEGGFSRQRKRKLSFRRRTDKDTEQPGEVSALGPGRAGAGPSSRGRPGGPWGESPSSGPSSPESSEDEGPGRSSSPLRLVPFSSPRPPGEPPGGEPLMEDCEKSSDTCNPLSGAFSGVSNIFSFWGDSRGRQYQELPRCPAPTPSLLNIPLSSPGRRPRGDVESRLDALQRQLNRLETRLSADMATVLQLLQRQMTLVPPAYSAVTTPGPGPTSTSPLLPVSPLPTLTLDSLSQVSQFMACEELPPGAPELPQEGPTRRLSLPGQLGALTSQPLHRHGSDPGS
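Note: peak tail current of the secondary pulse compared with the same well before compound.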

Compound | hERG current change (%, negative = inhibition) at 10uM [%]
CCc1nnc(NC(=O)CSc2ccc(-c3nc4ccccc4[nH]3)cn2)s1 | 5.82
CC(C)N(CCc1ccncc1)C(=S)Nc1cccc(Cl)c1 | -71.3
COc1ccc(C2=NS(=O)(=O)N(C)C(C(=O)NC(C)c3ccccc3)=C2)cc1 (stereo not drawn) | -23.8
Cc1ccc(S(=O)(=O)N(C)C)cc1NC(=S)NNC(=O)C1CC1 | -54.6
O=c1cc(-c2ccccc2)cc(-c2ccccc2)n1CCO | -21.5
CCN(CC(=O)NCc1ccc(F)cc1)C(=O)Cc1c(F)cccc1Cl | -37.6
O=C(CN1CCN(S(=O)(=O)c2ccc(Br)cc2)CC1)N/N=C/c1ccccc1C(=O)O | 14.2
O=C(C1=C(O)C(=O)N(CC2CCCO2)C1c1ccc(Cl)cc1Cl)c1ccco1 (stereo not drawn) | 18.5
Clc1ccc(CSc2cc3c(nn2)-c2ccccc2CC3)cc1 | 23
CC1(c2ccccc2Cl)NC(=O)N(CC(=O)N2CCN(S(=O)(=O)c3ccccc3)CC2)C1=O (stereo not drawn) | 7.55
O=C(c1ccc2c3c(cccc13)CC2)C1CCCN(Cc2ccccn2)C1 (stereo not drawn) | -42.5
C#Cc1ccc([C@@H]2C=C(C(=O)N3CCN(Cc4ccc5c(c4)OCO5)CC3)O[C@H](OCCCCO)C2)cc1 | -64.1
CC1OC(OCC2OC(Oc3c(-c4ccc(O)cc4)oc4cc(O)cc(O)c4c3=O)C(O)C(O)C2O)C(O)C(O)C1O (stereo not drawn) | 13.7
COc1cc(/C=C2\C(=O)NN(c3ccccc3)C2=O)cc([N+](=O)[O-])c1O | 22
O=Cc1c(Sc2ccccc2)nc2ccccn2c1=O | -0.892
COc1ccc(C2=NN(CCC(=O)NCc3ccc4c(c3)OCO4)C(=O)CC2)cc1 | -18.8
CN(Cc1ccccc1)C1=CC(=[N+]2CCCCC2)CC(C)(C)C1.[I-] | -54.3
N#Cc1ccccc1/C=N/Nc1nc(-c2ccccc2)c2cc(Br)ccc2n1 | -67.4
CSc1nnc(-c2ccccc2)n1C | 5.22
COc1ccc2cc3cc(C(=O)NCCN4CCc5ccccc5C4)sc3nc2c1 | -32.9
C/C(=N\NC(=O)CCCNc1cccc(C)c1)c1ccncc1 | 0.987
c1csc(Cn2nnnc2CN2CCN(c3nc4ccccc4s3)CC2)c1 | -46
CN(C)C1(CNC(=O)c2cccc(S(=O)(=O)NCc3ccccc3)c2)CCCCC1 | -49.5
Cc1cccc(C(=O)NCc2nnc3c4ccccc4c(-c4ccccc4)nn23)c1 | -4.14
CC(C)CCNC(=O)CN1N=C(c2ccc(Cl)cc2)CCC1=O | -15.8
CC(NCCc1ccc(O)cc1)C(O)c1ccc(O)cc1.Cl (stereo not drawn) | 5.08

Compound | hERG current change (%, negative = inhibition) at 10uM [%]
Cn1c(=O)c(=O)n(C)c2cc(S(=O)(=O)N3CCC(Cc4ccccc4)CC3)ccc21 | -10.9
COc1ccc(S(=O)(=O)N2CCCCCC2)cc1C(=O)NCCc1ccc(F)cc1 | -31.4
O=c1c2cc(NC(=S)NCc3cccnc3)ccc2nc2n1CCCCC2 | -10.1
COCCn1c(=O)c2c(nc3n2CCCN3CCc2ccccc2)n(C)c1=O | -31.2
COCCCn1c(C23CC4CC(CC(C4)C2)C3)n[nH]c1=S | -5.2
CCOC(=O)c1c(NC(=O)C2COc3ccccc3O2)sc2c1CCN(Cc1ccccc1)C2.Cl (stereo not drawn) | 0.603
CC(CC(=O)N1CCN(S(=O)(=O)c2ccccc2)CC1)n1cncn1 (stereo not drawn) | 20.1
CCN(CC)CCCNC(=O)c1cn(CC)c2ccc(S(=O)(=O)N(C)C3CCCCC3)cc2c1=O | -75.7
Cc1ccccc1CN1C(=O)c2ccccc2Sc2ccc(C(=O)NCCCN3CCOCC3)cc21 | -62.9
CN1CCN(C(=O)c2cnn(-c3ccccc3)c2NC(=O)c2ccc(Br)cc2)CC1 | -81.4
COCCOC(=O)C1=C(C)Nc2ncnn2C1c1ccco1 (stereo not drawn) | 2.64
Cc1ccc2sc(NNC(=O)c3cc(-c4cccs4)nc4ccccc34)nc2c1C | 16.3
Cc1ccc(S(=O)(=O)/N=C/N(C)C)cc1 | 0.768
CC(=O)NCC(=O)OC(C)C(=O)Nc1ccc(C(C)=O)cc1 (stereo not drawn) | -10.4
CCOc1ccccc1Oc1c(C)oc2cc(OC(=O)N3CCOCC3)ccc2c1=O | 4.41
Cc1noc2ncnc(N3CCCC3)c12 | 5.93
CCCCc1nc2ccccc2c(C(=O)O)c1C | 7.29
O=C(NCc1ccccc1)C(=O)NCC1OCCN1S(=O)(=O)c1ccc2c(c1)OCCO2 (stereo not drawn) | -3.14
CCOC(=O)C1(Cc2ccccc2)CCN(Cc2cnn(C(C)C)c2)CC1 | -28.7
COc1ccc(-c2cc3ccccc3n2CC(O)Cn2nc(C)cc2C)cc1 (stereo not drawn) | 4.62
Cc1[nH]c2ccccc2c1SCc1nnc(SCc2ccccc2)n1C | 4.6
C/C(=N/NC(=O)CNC(=O)C1COc2ccccc2O1)c1ccc2c(c1)OCCO2 (stereo not drawn) | -1.69
Cc1c(C(O)CN2CCC(C(N)=O)CC2)c2ccccc2n1C (stereo not drawn) | -3.73
O=C(NNC(=O)c1cccnc1)NC12CC3CC(CC(C3)C1)C2 | -2.41
Cc1cc(C)cc(Nc2cnn(C34CC5CC(CC(CC(=O)O)(C5)C3)C4)c(=O)c2Cl)c1 | 5.39
